The text below walks through data of PubChem BioAssay AID602327 (NMMLSC, 2012).

Some of the results follow. The source made the active and inactive calls. No stated cut-off is given here; in the data, active means inhibition above about 25%; inactive means the rest.

For the experiment, the target named is Lethal factor (Bacillus anthracis) (UniProt P15917). Put plainly: anthrax lethal factor cleavage blockers – biochemical, multiplex microsphere, confirmation (AID 602327). The conditions noted are these: multiplex microsphere protease cleavage assay; at 10 µM; hits give high values.
Lethal factor (Bacillus anthracis), sequence (P15917 whole entry, looked up): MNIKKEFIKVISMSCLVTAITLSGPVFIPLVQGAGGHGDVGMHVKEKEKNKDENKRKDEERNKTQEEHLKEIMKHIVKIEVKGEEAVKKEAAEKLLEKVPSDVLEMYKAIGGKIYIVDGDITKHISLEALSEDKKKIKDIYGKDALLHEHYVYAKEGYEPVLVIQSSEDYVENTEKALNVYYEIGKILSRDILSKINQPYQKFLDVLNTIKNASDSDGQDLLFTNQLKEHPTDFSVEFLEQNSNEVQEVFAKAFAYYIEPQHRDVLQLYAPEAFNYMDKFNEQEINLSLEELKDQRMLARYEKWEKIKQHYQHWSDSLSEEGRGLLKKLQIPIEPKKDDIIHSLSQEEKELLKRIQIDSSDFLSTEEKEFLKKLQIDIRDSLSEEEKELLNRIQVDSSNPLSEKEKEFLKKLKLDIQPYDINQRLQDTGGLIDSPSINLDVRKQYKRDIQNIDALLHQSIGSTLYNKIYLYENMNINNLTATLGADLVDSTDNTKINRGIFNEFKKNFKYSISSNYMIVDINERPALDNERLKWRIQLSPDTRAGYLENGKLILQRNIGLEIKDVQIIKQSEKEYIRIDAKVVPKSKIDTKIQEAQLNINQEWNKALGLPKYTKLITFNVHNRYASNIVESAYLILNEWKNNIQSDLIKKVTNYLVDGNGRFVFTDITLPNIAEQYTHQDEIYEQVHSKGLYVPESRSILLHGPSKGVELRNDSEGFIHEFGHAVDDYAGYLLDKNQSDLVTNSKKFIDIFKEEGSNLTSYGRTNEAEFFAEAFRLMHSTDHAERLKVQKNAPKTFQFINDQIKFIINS
For `COc1ccc(-c2cc3c(c4c2ccn4C)C2CCC3C2)cn1` (stereo not drawn), the inhibition (as a rule, the drop in the measured response relative to a control, in per cent) is 26.4% (active).

For the compound `Cc1cc2cc(CNC(=O)c3ccc(S(=O)(=O)N4CCOCC4)cc3)ccc2[nH]1`, the inhibition was -0.8% (inactive).

As to `CCOc1ncccc1C(=O)OCC(=O)c1c[nH]c2ccccc12`, the inhibition is 10.4% (inactive).

On to `O=C(OCC(=O)c1c[nH]c2ccccc12)c1cccc(O)c1`, for which the inhibition was -2.5% (inactive).

Regarding `Cc1cc2ccccc2n1CCNC(=O)COc1ccc2ccccc2c1`, the inhibition is 0.2% (inactive).

Take `CC(=O)OCCN(CCCn1c(-c2ccncc2)nc2ccccc21)c1nc(-c2ccc(C)cc2)cs1`: the inhibition is 0.3% (inactive).

Consider `Cc1ccc(CNC(=O)c2cccc3c2C(=O)c2ccc(N4CCC(C)CC4)cc2S3(=O)=O)cc1`, for which the inhibition is 7.9% (inactive).

As to `O=C(CN1CCN(c2ccccc2O)CC1)NC(=O)NCc1ccccc1`, the inhibition is -1.7% (inactive).
